Source: PubChem BioAssay AID1159580 (chemical genetic matrix, 2015)
In all, about 5,500 compounds went through this assay and about 2,000 (36%) were called active. Inconclusive results (about 18%) are left out. No stated cut-off is given here; in the data, active means normalized growth mostly below about 0.91 (no sharp cut-off); inconclusive means no clear call, values can overlap the other calls; inactive means mostly above about 0.92. Some of the results follow.

Test: chemical genetic growth profiling, strain panel (AID 1159580);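 further: tested at 20 µM; growth read once vehicle control cultures reached saturation at 30 °C; 1 = growth at the plate median or of vehicle wells; lower values mean less growth of the strain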
Conditions: S. cerevisiae deletion strains, growth OD
[1] = locus YHR030C, strain SLT2, hits give low values

Measured: normalized growth

O=C1NCCN=C(c2ccccc2)c2ccccc21
inactive: locus YAL013W, strain DEP1, hits give low values 0.999 | locus YBR229C, strain ROT2, hits give low values 1 | locus YCL061C, strain MRC1, hits give low values 0.99 | locus YDL101C, strain DUN1, hits give low values 0.984 | locus YDL134C, strain PPH21, hits give low values 1.01 | locus YDR150W, strain NUM1, hits give low values 0.911 | locus YEL061C, strain CIN8, hits give low values 0.995 | locus YGR078C, strain PAC10, hits give low values 0.99 | [1] 1.03 | locus YHR087W, strain rtc3, hits give low values 0.999 | locus YJL187C, strain SWE1, hits give low values 0.997 | locus YJR043C, strain POL32, hits give low values 0.995 | locus YJR075W, strain HOC1, hits give low values 1.01 | locus YLR039C, strain RIC1, hits give low values 0.985 | locus YLR058C, strain SHM2 (second series), hits give low values 0.998 | locus YLR085C, strain ARP6, hits give low values 1.01 | locus YLR262C, strain YPT6, hits give low values 0.968 | locus YML094W, strain GIM5, hits give low values 0.98 | locus YMR219W, strain ESC1, hits give low values 0.999 | locus YMR263W, strain SAP30, hits give low values 0.973 | locus YMR307W, strain GAS1, hits give low values 0.994 | locus YNL153C, strain GIM3, hits give low values 0.99 | locus YNL298W, strain CLA4 (second series), hits give low values 1.01 | locus YNL322C, strain KRE1, hits give low values 0.994 | locus YNR030W, strain Alg12, hits give low values 1 | locus YOL006C, strain TOP1, hits give low values 1 | locus YPL055C, strain LGE1, hits give low values 0.956 | locus YPL241C, strain CIN2, hits give low values 0.976 | locus YPR135W, strain CTF4, hits give low values 1.01

CC(=O)c1ccc[nH]1
inactive: locus YAL021C, strain ccr4, hits give low values 1.01 | locus YAL026C, strain drs2, hits give low values 1 | locus YAL030W, strain snc1, hits give low values 0.997 | locus YBL061C, strain skt5, hits give low values 0.996 | locus YBR009C, strain hhf1, hits give low values 1.02 | locus YBR023C, strain chs3, hits give low values 0.998 | locus YBR171W, strain sec66, hits give low values 1.01 | locus YBR231C, strain swc5, hits give low values 1 | locus YBR279W, strain paf1, hits give low values 1.01 | locus YCL011C, strain gbp2, hits give low values 1 | locus YCL016C, strain dcc1, hits give low values 0.997 | locus YCL069W, strain vba3, hits give low values 1 | locus YCR088W, strain abp1, hits give low values 1.01 | locus YDL005C, strain med2, hits give low values 0.99 | locus YDL040C, strain nat1, hits give low values 0.998 | locus YDR001C, strain nth1, hits give low values 1 | locus YDR069C, strain doa4, hits give low values 1.01 | locus YDR137W, strain rgp1, hits give low values 0.98 | locus YDR159W, strain sac3, hits give low values 0.975 | locus YDR195W, strain ref2 0.979 | locus YDR297W, strain sur2, hits give low values 1.01 | locus YDR334W, strain swr1, hits give low values 0.995 | locus YDR335W, strain msn5, hits give low values 0.993 | locus YDR392W, strain spt3, hits give low values 1.01 | locus YEL003W, strain gim4, hits give low values 0.998 | locus YEL037C, strain rad23, hits give low values 1 | locus YEL061C, strain CIN8 (second series), hits give low values 1.01 | locus YER015W, strain faa2, hits give low values 1 | locus YER016W, strain bim1, hits give low values 0.995 | locus YER111C, strain swi4, hits give low values 0.994 | locus YER155C, strain BEM2 (second series), hits give low values 0.994 | locus YFR010W, strain ubp6, hits give low values 1 | locus YGL167C, strain pmr1, hits give low values 0.988 | locus YGL173C, strain kem1, hits give low values 0.998 | locus YGL227W, strain vid30, hits give low values 0.996 | locus YGL240W, strain doc1, hits give low values 1 | locus YGL253W, strain hxk2, hits give low values 1 | locus YHR013C, strain ard1, hits give low values 1.01 | locus YHR027C, strain rpn1, hits give low values 0.991 | [1] 1 | locus YHR079C, strain IRE1, hits give low values 0.992 | locus YHR142W, strain chs7, hits give low values 1 | locus YJL092W, strain hpr5, hits give low values 0.992 | locus YJL095W, strain BCK1 (second series), hits give low values 0.988 | locus YJL095W, strain BCK1, hits give low values 0.988 | locus YJL115W, strain asf1, hits give low values 0.993 | locus YJL129C, strain trk1, hits give low values 0.988 | locus YJL154C, strain vps35, hits give low values 0.996 | locus YJL164C, strain tpk1, hits give low values 1.01 | locus YJL166W, strain qcr8, hits give low values 1.01 | locus YJR066W, strain TOR1, hits give low values 0.942 | locus YKL160W, strain elf1, hits give low values 1 | locus YKR026C, strain gcn3, hits give low values 0.998 | locus YKR091W, strain srl3, hits give low values 0.999 | locus YLL001W, strain dnm1, hits give low values 1.01 | locus YLL026W, hits give low values 1 | locus YLL041C, strain sdh2, hits give low values 1 | locus YLR027C, strain aat2, hits give low values 1 | locus YLR113W, strain HOG1, hits give low values 1 | locus YLR221C, strain rsa3, hits give low values 1.01 | locus YLR258W, strain gsy2, hits give low values 1.01 | locus YLR262C, strain YPT6 (second series), hits give low values 1.03 | locus YLR320W, strain mms22, hits give low values 1 | locus YLR342W, strain FKS1, hits give low values 0.999 | locus YLR357W, strain rsc2, hits give low values 0.971 | locus YLR370C, strain arc18, hits give low values 0.994 | locus YLR384C, strain iki3, hits give low values 0.997 | locus YML120C, strain ndi1, hits give low values 1.01 | locus YMR058W, strain fet3, hits give low values 0.997 | locus YMR125W, strain sto1, hits give low values 0.997 | locus YMR129W, hits give low values 0.996 | locus YMR205C, strain PFK2, hits give low values 1.01 | locus YMR231W, strain pep5, hits give low values 1 | locus YNL071W, strain lat1, hits give low values 1 | locus YNL183C, strain NPR1, hits give low values 0.902 | locus YNL209W, strain ssb2, hits give low values 1.01 | locus YNL248C, strain rpa49, hits give low values 0.98 | locus YNL322C, strain KRE1 (second series), hits give low values 0.986 | locus YNR049C, strain mso1, hits give low values 1.01 | locus YOR001W, strain rrp6, hits give low values 1 | locus YOR070C, strain gyp1, hits give low values 1.01 | locus YOR080W, strain dia2, hits give low values 1 | locus YOR083W, strain WHI5, hits give low values 1 | locus YOR106W, strain vam3, hits give low values 0.985 | locus YOR231W, strain MKK1, hits give low values 1.02 | locus YOR265W, strain rbl2, hits give low values 1.02 | locus YOR270C, strain vph1, hits give low values 1.01 | locus YOR290C, strain snf2, hits give low values 0.992 | locus YPL051W, strain arl3, hits give low values 1.02 | locus YPL078C, strain atp4, hits give low values 1.01 | locus YPL106C, strain sse1, hits give low values 0.978 | locus YPL240C, strain hsp82, hits give low values 0.994 | locus YPL256C, strain CLN2, hits give low values 0.99
